# Assay results: publication PMC11006913
# Changes are numbered by the printed parent chain.
# Legend:
# Experiment in all cases: PBM; 200 nM protein, PBS
# Conditions in all cases: dsDNA, one strand shown
# VENTX [1] = biological target: T1, VENTX (Homo sapiens, UniProt O95231 78-163, R121Q)
# T1 sequence: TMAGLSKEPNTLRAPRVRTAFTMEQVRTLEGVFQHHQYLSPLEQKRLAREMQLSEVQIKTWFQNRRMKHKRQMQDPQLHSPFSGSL
# HOXC9 [2] = biological target: HOXC9 (Homo sapiens, UniProt P31274 178-260, K195R)
# VENTX [3] = biological target: T2, VENTX (Homo sapiens, UniProt O95231 78-163)
# T2 sequence: T1 sequence with Q44R
# VENTX [4] = biological target: T3, VENTX (Homo sapiens, UniProt O95231 78-163, Y115F)
# T3 sequence: T1 sequence with Y38F, Q44R
# HOXC9 [5] = biological target: HOXC9 (Homo sapiens, UniProt P31274 178-260)
# Sequence of HOXC9 (Homo sapiens, UniProt P31274 178-260) (P31274 178-260): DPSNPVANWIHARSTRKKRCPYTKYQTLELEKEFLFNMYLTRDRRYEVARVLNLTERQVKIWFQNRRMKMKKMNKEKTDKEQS
# HOXC9 [6] = biological target: HOXC9 (Homo sapiens, UniProt P31274 178-260, R193K)
# Sequence of HOXC9 (Homo sapiens, UniProt P31274 178-260, R193K) (P31274 178-260 R193K): as the sequence (P31274 178-260) above, with R16K counted along it
# VAX1 [7] = biological target: VAX1 (Homo sapiens, UniProt Q5SQQ9 86-172)
# Sequence of VAX1 (Homo sapiens, UniProt Q5SQQ9 86-172) (Q5SQQ9 86-172): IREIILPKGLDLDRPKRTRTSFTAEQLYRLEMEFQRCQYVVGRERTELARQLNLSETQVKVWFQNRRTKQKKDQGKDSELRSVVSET
# HOXC9 [8] = biological target: HOXC9 (Homo sapiens, UniProt P31274 178-260, R222W)
# Sequence of HOXC9 (Homo sapiens, UniProt P31274 178-260, R222W) (P31274 178-260 R222W): as the sequence (P31274 178-260) above, with R45W counted along it
# VAX1 [9] = biological target: VAX1 (Homo sapiens, UniProt Q5SQQ9 86-172, T142I)
# Sequence of VAX1 (Homo sapiens, UniProt Q5SQQ9 86-172, T142I) (Q5SQQ9 86-172 T142I): as the sequence (Q5SQQ9 86-172) above, with T57I counted along it
# VAX1 [10] = biological target: VAX1 (Homo sapiens, UniProt Q5SQQ9 86-172, K157R)
# Sequence of VAX1 (Homo sapiens, UniProt Q5SQQ9 86-172, K157R) (Q5SQQ9 86-172 K157R): as the sequence (Q5SQQ9 86-172) above, with K72R counted along it
# HOXA4 [11] = biological target: HOXA4 (Homo sapiens, UniProt Q00056 201-287, W262R)
# Sequence of HOXA4 (Homo sapiens, UniProt Q00056 201-287, W262R) (Q00056 201-287 W262R): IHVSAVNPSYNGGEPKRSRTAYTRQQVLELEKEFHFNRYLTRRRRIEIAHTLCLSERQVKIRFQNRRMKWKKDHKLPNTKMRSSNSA
# HOXA4 [12] = biological target: HOXA4 (Homo sapiens, UniProt Q00056 201-287, R217L)
# Sequence of HOXA4 (Homo sapiens, UniProt Q00056 201-287, R217L) (Q00056 201-287 R217L): as the sequence (Q00056 201-287 W262R) above, with R17L, R62W counted along it
# HOXD13 [13] = biological target: HOXD13 (Homo sapiens, UniProt P35453 263-343, T313R)
# Sequence of HOXD13 (Homo sapiens, UniProt P35453 263-343, T313R) (P35453 263-343 T313R): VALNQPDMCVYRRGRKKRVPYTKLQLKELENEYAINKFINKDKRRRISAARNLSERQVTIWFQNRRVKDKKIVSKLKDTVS
# NKX2-6 [14] = biological target: T4, NKX2-6 (Homo sapiens, UniProt A6NCS4 118-204)
# T4 sequence: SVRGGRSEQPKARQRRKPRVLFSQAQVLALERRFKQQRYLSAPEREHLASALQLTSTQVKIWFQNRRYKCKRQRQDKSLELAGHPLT
# HOXD13 [15] = biological target: HOXD13 (Homo sapiens, UniProt P35453 263-343)
# Sequence of HOXD13 (Homo sapiens, UniProt P35453 263-343) (P35453 263-343): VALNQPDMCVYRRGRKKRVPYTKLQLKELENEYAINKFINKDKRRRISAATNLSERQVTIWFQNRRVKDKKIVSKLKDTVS
# HOXA4 [16] = biological target: HOXA4 (Homo sapiens, UniProt Q00056 201-287)
# Sequence of HOXA4 (Homo sapiens, UniProt Q00056 201-287) (Q00056 201-287): as the sequence (Q00056 201-287 W262R) above, with R62W counted along it
# HOXD13 [17] = biological target: HOXD13 (Homo sapiens, UniProt P35453 263-343, T313A)
# Sequence of HOXD13 (Homo sapiens, UniProt P35453 263-343, T313A) (P35453 263-343 T313A): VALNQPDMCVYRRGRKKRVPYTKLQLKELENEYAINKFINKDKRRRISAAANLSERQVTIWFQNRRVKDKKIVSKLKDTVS
# NKX2-6 [18] = biological target: T5, NKX2-6 (Homo sapiens, UniProt A6NCS4 118-204, F151L)
# T5 sequence: T4 sequence with F34L
# HOXA4 [19] = biological target: HOXA4 (Homo sapiens, UniProt Q00056 201-287, W262F)
# Sequence of HOXA4 (Homo sapiens, UniProt Q00056 201-287, W262F) (Q00056 201-287 W262F): as the sequence (Q00056 201-287 W262R) above, with R62F counted along it
# HOXB6 [20] = biological target: HOXB6 (Homo sapiens, UniProt P17509 132-218, K202E)
# Sequence of HOXB6 (Homo sapiens, UniProt P17509 132-218, K202E) (P17509 132-218 K202E): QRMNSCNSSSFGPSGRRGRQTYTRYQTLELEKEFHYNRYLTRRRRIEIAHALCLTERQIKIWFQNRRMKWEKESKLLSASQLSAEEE
# HOXB6 [21] = biological target: HOXB6 (Homo sapiens, UniProt P17509 132-218)
# Sequence of HOXB6 (Homo sapiens, UniProt P17509 132-218) (P17509 132-218): as the sequence (P17509 132-218 K202E) above, with E71K counted along it
# HOXB9 [22] = biological target: HOXB9 (Homo sapiens, UniProt P17482 171-250, T197M)
# Sequence of HOXB9 (Homo sapiens, UniProt P17482 171-250, T197M) (P17482 171-250 T197M): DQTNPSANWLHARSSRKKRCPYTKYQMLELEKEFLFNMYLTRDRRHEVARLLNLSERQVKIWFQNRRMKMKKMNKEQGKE
# HOXB9 [23] = biological target: HOXB9 (Homo sapiens, UniProt P17482 171-250)
# Sequence of HOXB9 (Homo sapiens, UniProt P17482 171-250) (P17482 171-250): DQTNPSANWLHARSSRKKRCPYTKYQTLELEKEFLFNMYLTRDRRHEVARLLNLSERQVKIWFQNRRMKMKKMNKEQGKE
# ALX3 [24] = biological target: ALX3 (Homo sapiens, UniProt O95076 139-225, N203Q)
# Sequence of ALX3 (Homo sapiens, UniProt O95076 139-225, N203Q) (O95076 139-225 N203Q): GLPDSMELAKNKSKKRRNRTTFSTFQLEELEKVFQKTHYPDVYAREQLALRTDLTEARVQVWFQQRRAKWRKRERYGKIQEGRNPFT
# ALX3 [25] = biological target: ALX3 (Homo sapiens, UniProt O95076 139-225)
# Sequence of ALX3 (Homo sapiens, UniProt O95076 139-225) (O95076 139-225): as the sequence (O95076 139-225 N203Q) above, with Q65N counted along it
# ALX3 [26] = biological target: ALX3 (Homo sapiens, UniProt O95076 139-225, L168Q)
# Sequence of ALX3 (Homo sapiens, UniProt O95076 139-225, L168Q) (O95076 139-225 L168Q): as the sequence (O95076 139-225 N203Q) above, with L30Q, Q65N counted along it
# HOXB9 [27] = biological target: HOXB9 (Homo sapiens, UniProt P17482 171-250, R186Q)
# Sequence of HOXB9 (Homo sapiens, UniProt P17482 171-250, R186Q) (P17482 171-250 R186Q): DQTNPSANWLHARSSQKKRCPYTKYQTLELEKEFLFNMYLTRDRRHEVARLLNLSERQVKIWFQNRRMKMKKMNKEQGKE
# ALX3 [28] = biological target: ALX3 (Homo sapiens, UniProt O95076 139-225, L168V)
# Sequence of ALX3 (Homo sapiens, UniProt O95076 139-225, L168V) (O95076 139-225 L168V): as the sequence (O95076 139-225 N203Q) above, with L30V, Q65N counted along it
# ALX3 [29] = biological target: ALX3 (Homo sapiens, UniProt O95076 139-225, N203S)
# Sequence of ALX3 (Homo sapiens, UniProt O95076 139-225, N203S) (O95076 139-225 N203S): as the sequence (O95076 139-225 N203Q) above, with Q65S counted along it
# Sequence of HOXC9 (Homo sapiens, UniProt P31274 178-260, K195R) (P31274 178-260 K195R): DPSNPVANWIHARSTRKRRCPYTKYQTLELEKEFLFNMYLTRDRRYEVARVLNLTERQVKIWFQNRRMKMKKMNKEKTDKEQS
sequence,measurement,setting,value
CCGGGAGG,binding signal,VENTX [1],"8.1 upbm affinity estimate (log intensity, higher = more binding, comparable within an allelic series)"
same,binding signal,HOXC9 [2],"9.54 upbm affinity estimate (log intensity, higher = more binding, comparable within an allelic series)"
same,binding signal,VENTX [3],"7.94 upbm affinity estimate (log intensity, higher = more binding, comparable within an allelic series)"
same,binding signal,VENTX [4],"8.13 upbm affinity estimate (log intensity, higher = more binding, comparable within an allelic series)"
same,binding signal,HOXC9 [5],"9.63 upbm affinity estimate (log intensity, higher = more binding, comparable within an allelic series)"
same,binding signal,HOXC9 [6],"9.49 upbm affinity estimate (log intensity, higher = more binding, comparable within an allelic series)"
same,binding signal,VAX1 [7],"7.03 upbm affinity estimate (log intensity, higher = more binding, comparable within an allelic series)"
same,binding signal,HOXC9 [8],"9.7 upbm affinity estimate (log intensity, higher = more binding, comparable within an allelic series)"
same,binding signal,VAX1 [9],"7.12 upbm affinity estimate (log intensity, higher = more binding, comparable within an allelic series)"
same,binding signal,VAX1 [10],"7.11 upbm affinity estimate (log intensity, higher = more binding, comparable within an allelic series)"
CCGTCCGC,binding signal,VENTX [1],"7.99 upbm affinity estimate (log intensity, higher = more binding, comparable within an allelic series)"
same,binding signal,HOXC9 [2],"9.35 upbm affinity estimate (log intensity, higher = more binding, comparable within an allelic series)"
same,binding signal,VENTX [3],"8.02 upbm affinity estimate (log intensity, higher = more binding, comparable within an allelic series)"
same,binding signal,VENTX [4],"7.93 upbm affinity estimate (log intensity, higher = more binding, comparable within an allelic series)"
same,binding signal,HOXC9 [5],"9.48 upbm affinity estimate (log intensity, higher = more binding, comparable within an allelic series)"
same,binding signal,HOXC9 [6],"9.36 upbm affinity estimate (log intensity, higher = more binding, comparable within an allelic series)"
same,binding signal,HOXC9 [8],"9.54 upbm affinity estimate (log intensity, higher = more binding, comparable within an allelic series)"
CCCCCTGC,binding signal,VENTX [1],"8.15 upbm affinity estimate (log intensity, higher = more binding, comparable within an allelic series)"
same,binding signal,HOXA4 [11],"9.55 upbm affinity estimate (log intensity, higher = more binding, comparable within an allelic series)"
same,binding signal,VENTX [3],"8.15 upbm affinity estimate (log intensity, higher = more binding, comparable within an allelic series)"
same,binding signal,VENTX [4],"8.11 upbm affinity estimate (log intensity, higher = more binding, comparable within an allelic series)"
same,binding signal,HOXA4 [12],"9.45 upbm affinity estimate (log intensity, higher = more binding, comparable within an allelic series)"
same,binding signal,HOXD13 [13],"9.12 upbm affinity estimate (log intensity, higher = more binding, comparable within an allelic series)"
same,binding signal,NKX2-6 [14],"8.96 upbm affinity estimate (log intensity, higher = more binding, comparable within an allelic series)"
same,binding signal,HOXD13 [15],"9.26 upbm affinity estimate (log intensity, higher = more binding, comparable within an allelic series)"
same,binding signal,HOXA4 [16],"9.54 upbm affinity estimate (log intensity, higher = more binding, comparable within an allelic series)"
same,binding signal,HOXD13 [17],"9.34 upbm affinity estimate (log intensity, higher = more binding, comparable within an allelic series)"
same,binding signal,NKX2-6 [18],"8.92 upbm affinity estimate (log intensity, higher = more binding, comparable within an allelic series)"
same,binding signal,HOXA4 [19],"9.59 upbm affinity estimate (log intensity, higher = more binding, comparable within an allelic series)"
TAATGTGA,binding signal,VENTX [1],"10.5 upbm affinity estimate (log intensity, higher = more binding, comparable within an allelic series)"
AGTTAATG,binding signal,VENTX [1],"11.5 upbm affinity estimate (log intensity, higher = more binding, comparable within an allelic series)"
same,binding signal,HOXC9 [2],"12.5 upbm affinity estimate (log intensity, higher = more binding, comparable within an allelic series)"
same,binding signal,VENTX [3],"12.4 upbm affinity estimate (log intensity, higher = more binding, comparable within an allelic series)"
same,binding signal,VENTX [4],"11.4 upbm affinity estimate (log intensity, higher = more binding, comparable within an allelic series)"
same,binding signal,HOXB6 [20],"9.94 upbm affinity estimate (log intensity, higher = more binding, comparable within an allelic series)"
same,binding signal,HOXC9 [5],"12.5 upbm affinity estimate (log intensity, higher = more binding, comparable within an allelic series)"
same,binding signal,HOXC9 [6],"12.5 upbm affinity estimate (log intensity, higher = more binding, comparable within an allelic series)"
same,binding signal,HOXC9 [8],"10.8 upbm affinity estimate (log intensity, higher = more binding, comparable within an allelic series)"
same,binding signal,HOXA4 [19],"11.4 upbm affinity estimate (log intensity, higher = more binding, comparable within an allelic series)"
same,binding signal,HOXB6 [21],"11.7 upbm affinity estimate (log intensity, higher = more binding, comparable within an allelic series)"
CCAGGGCC,binding signal,VENTX [1],"8.11 upbm affinity estimate (log intensity, higher = more binding, comparable within an allelic series)"
same,binding signal,HOXA4 [11],"9.65 upbm affinity estimate (log intensity, higher = more binding, comparable within an allelic series)"
same,binding signal,VENTX [3],"8.27 upbm affinity estimate (log intensity, higher = more binding, comparable within an allelic series)"
same,binding signal,VENTX [4],"8.19 upbm affinity estimate (log intensity, higher = more binding, comparable within an allelic series)"
same,binding signal,HOXA4 [12],"9.71 upbm affinity estimate (log intensity, higher = more binding, comparable within an allelic series)"
same,binding signal,HOXA4 [16],"9.79 upbm affinity estimate (log intensity, higher = more binding, comparable within an allelic series)"
same,binding signal,HOXA4 [19],"9.73 upbm affinity estimate (log intensity, higher = more binding, comparable within an allelic series)"
CGAGCGAC,binding signal,VENTX [1],"8.03 upbm affinity estimate (log intensity, higher = more binding, comparable within an allelic series)"
same,binding signal,HOXB9 [22],"8.47 upbm affinity estimate (log intensity, higher = more binding, comparable within an allelic series)"
same,binding signal,HOXC9 [2],"9.58 upbm affinity estimate (log intensity, higher = more binding, comparable within an allelic series)"
same,binding signal,VENTX [3],"7.84 upbm affinity estimate (log intensity, higher = more binding, comparable within an allelic series)"
same,binding signal,VENTX [4],"8.14 upbm affinity estimate (log intensity, higher = more binding, comparable within an allelic series)"
same,binding signal,HOXB9 [23],"8.38 upbm affinity estimate (log intensity, higher = more binding, comparable within an allelic series)"
same,binding signal,HOXC9 [5],"9.72 upbm affinity estimate (log intensity, higher = more binding, comparable within an allelic series)"
same,binding signal,ALX3 [24],"7.8 upbm affinity estimate (log intensity, higher = more binding, comparable within an allelic series)"
same,binding signal,HOXC9 [6],"9.67 upbm affinity estimate (log intensity, higher = more binding, comparable within an allelic series)"
same,binding signal,ALX3 [25],"7.63 upbm affinity estimate (log intensity, higher = more binding, comparable within an allelic series)"
same,binding signal,VAX1 [7],"7.11 upbm affinity estimate (log intensity, higher = more binding, comparable within an allelic series)"
same,binding signal,ALX3 [26],"7.78 upbm affinity estimate (log intensity, higher = more binding, comparable within an allelic series)"
same,binding signal,HOXB9 [27],"8.41 upbm affinity estimate (log intensity, higher = more binding, comparable within an allelic series)"
same,binding signal,HOXC9 [8],"9.73 upbm affinity estimate (log intensity, higher = more binding, comparable within an allelic series)"
same,binding signal,ALX3 [28],"7.74 upbm affinity estimate (log intensity, higher = more binding, comparable within an allelic series)"
same,binding signal,VAX1 [9],"7.15 upbm affinity estimate (log intensity, higher = more binding, comparable within an allelic series)"
same,binding signal,ALX3 [29],"7.82 upbm affinity estimate (log intensity, higher = more binding, comparable within an allelic series)"
same,binding signal,VAX1 [10],"7.05 upbm affinity estimate (log intensity, higher = more binding, comparable within an allelic series)"
CGATTACC,binding signal,VENTX [1],"10.2 upbm affinity estimate (log intensity, higher = more binding, comparable within an allelic series)"
AAGTAAAC,binding signal,VENTX [1],"9.37 upbm affinity estimate (log intensity, higher = more binding, comparable within an allelic series)"
same,binding signal,VENTX [3],"9.73 upbm affinity estimate (log intensity, higher = more binding, comparable within an allelic series)"
